EBV gp42 inh = Epstein-Barr virus gp42 inhibitors, primary screen, biochemical, uHTS, fluorescence polarization. Fluorescence polarization binding assay, mP read-out. inhibition, % (tested at 21.74 µM). 220,000 tested, 0.42% active. AID 1085, 2008; in the data active = inhibition above about 50%
eLon inh = inhibitors of E. coli Lon protease, primary screen, biochemical, fluorescence polarization; P0A9M0; purified E. coli Lon protease; inhibition, % at 7.94 µM; 360,000 tested, 0.42% active; AID 602123, 2011; in the data active = inhibition above about 13%, passing the limit was not always enough;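 note: 0% = enzyme with probe and DMSO and 100% = no enzyme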
Target sequence (P0A9M0 whole entry, looked up): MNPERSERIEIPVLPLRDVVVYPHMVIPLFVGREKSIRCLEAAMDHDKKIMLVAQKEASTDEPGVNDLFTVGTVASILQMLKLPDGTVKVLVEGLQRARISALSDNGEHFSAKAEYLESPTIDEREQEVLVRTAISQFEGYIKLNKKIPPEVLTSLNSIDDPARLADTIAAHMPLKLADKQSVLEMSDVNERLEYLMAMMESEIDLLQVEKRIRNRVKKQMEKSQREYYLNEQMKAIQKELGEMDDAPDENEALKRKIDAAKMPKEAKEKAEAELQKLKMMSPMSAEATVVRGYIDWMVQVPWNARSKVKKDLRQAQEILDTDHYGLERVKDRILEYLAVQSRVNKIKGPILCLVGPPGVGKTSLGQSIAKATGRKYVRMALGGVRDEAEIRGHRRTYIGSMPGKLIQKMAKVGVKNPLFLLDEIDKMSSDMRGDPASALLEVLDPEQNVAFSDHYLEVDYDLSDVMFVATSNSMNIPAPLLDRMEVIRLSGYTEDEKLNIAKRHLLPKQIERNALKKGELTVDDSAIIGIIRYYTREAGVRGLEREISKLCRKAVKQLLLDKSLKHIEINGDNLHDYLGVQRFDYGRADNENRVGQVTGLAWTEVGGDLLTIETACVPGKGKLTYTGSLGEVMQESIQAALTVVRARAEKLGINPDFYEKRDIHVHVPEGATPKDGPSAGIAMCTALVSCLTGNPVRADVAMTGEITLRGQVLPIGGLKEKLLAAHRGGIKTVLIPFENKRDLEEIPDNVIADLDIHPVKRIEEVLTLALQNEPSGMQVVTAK
MEX-5 binding = MEX-5 zinc finger RNA-binding disruptors – biochemical, C. elegans, fluorescence polarization, MLPCN library, primary screen. Zinc finger protein mex-5 (Caenorhabditis elegans), Q9XUB2. MEX-5/FITC-TCR2 RNA binding; active compounds read low. 300,000 tested, 0.38% active. AID 1832, 2009. activity score (negative = inhibition of binding), % at 10 µM;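 active = inhibition past about -25% in most replicates, and total fluorescence under double the plate's negative control median, limit read from the data; inconclusive = replicates evenly split on the limit, or fluorescence at least double controls; inactive = too little inhibition in most replicates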;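 note: 0% = DMSO and -100% = 5 µM competing unlabeled TCR2 RNA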
GLD-1 TGE inh = GLD-1/TGE RNA complex disruptors, primary screen, biochemical, fluorescence polarization. 320,000 tested, 0.44% active. inhibition, % at 5.96 µM. purified GLD-1 + fluorescein TGE RNA. Female germline-specific tumor suppressor gld-1 (Caenorhabditis elegans), Q17339;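 active = percent inhibition above a per-plate cutoff, the plate mean of test compounds plus 3 SD, cut at about 30% in these data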;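 note: 0% = DMSO wells with GLD-1 and probe and 100% = wells lacking GLD-1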
Bcl-xL primary = inhibitors of human Bcl-xL, primary screen, biochemical, fluorescence polarization, HTS | 320,000 tested, 0.7% active | Bcl-2-like protein 1 (Homo sapiens), Q07817 | inhibition, % at 10.9 µM | GST-Bcl-xL / FITC-Bim BH3 peptide fluorescence polarization;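 active = inhibition above the mean of all tested compounds plus 3 SD, cutoff set per campaign, cut at about 30% in these data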;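 note: 0% = DMSO wells and 100% = unlabeled Bim-BH3 peptide competitor; inhibitors lower millipolarization by displacing the labeled peptide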
eLon confirm = E. coli Lon protease inhibitor retest, confirmation, biochemical, fluorescence polarization; shares compounds with eLon inh; purified E. coli Lon; inhibition, % at 7.94 µM; 1,400 tested, 31% active; AID 602230, 2012; in the data active = inhibition above about 16%;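 note: 0% = enzyme with probe and DMSO and 100% = no enzyme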
Numbers without * were called inactive; ? = inconclusive; nt = no result given. Hits are enriched below; roughly 1.3% of the tested compounds scored in any of these assays.

SMILES | EBV gp42 inh | eLon inh | MEX-5 binding | GLD-1 TGE inh | Bcl-xL primary | eLon confirm
CCOC(=O)N1CCN(S(=O)(=O)N2CCCC(C(=O)NCc3cccc(OC)c3)C2)CC1 (stereo unspecified) | nt | -6 | -1 | 4 | 0 | nt
Cc1ccc(-c2nc3c(C)cc(Br)cn3c2Cc2ccsc2)cc1 | nt | 7 | nt | nt | nt | nt
COc1ccc(CNc2nc3ccccc3n2C)c(OC)c1 | -11 | 3 | 1 | 8 | 1 | nt
CCN(CC(=O)NCc1ccc(F)cc1)CC(=O)Nc1ccc(Br)cc1F | nt | 22* | nt | -2 | nt | -2
Cc1cc(C)c[n+](C2=C([O-])c3ccccc3C(=O)/C2=N\S(=O)(=O)c2cccs2)c1 | -4 | 0 | 2 | 6 | 4 | nt
Cc1cc([N+](=O)[O-])cnc1N1CCOCC1 | -9 | -3 | 1 | -5 | 3 | nt
O=C1/C(=C/C=C/c2ccccc2)Oc2c1ccc(O)c2CN1CCN(CCO)CC1 | -49 | -91 | -2 | 8 | 20 | nt
O=C(NCCc1ccccc1)c1cccc(NC(=O)C2CCCC2)c1 | nt | 16* | nt | nt | nt | -1
COCCn1nc2cc(C(=O)NCc3cc(C(F)(F)F)cc(C(F)(F)F)c3)ccc2c1OC | -12 | 21* | 0 | 1 | 3 | -8
COCCN(C(=O)C1=COCCO1)c1c(N)n(CC(C)C)c(=O)[nH]c1=O | nt | 24* | nt | 18 | 12 | 7
CCOC(=O)c1c2c(c(=S)n(-c3ccccc3)c1N)CCC2 | 1 | 24* | 0 | 11 | 7 | -4
COc1cc([N+](=O)[O-])ccc1NC(=O)CN1CCc2cc(OC)c(OC)cc2C1 | nt | 42* | 1 | nt | nt | 6
Cc1ccc(-c2cc(C(=O)OCC(=O)NC3CC3)c3ccccc3n2)cc1 | nt | 5 | nt | -1 | 7 | nt
Cc1nc(CCNC(=O)CC2C(=O)NCCN2CC(C)(C)C)nc2c1CCC2 (stereo unspecified) | nt | 22* | -1 | 18 | 28 | 12
Cc1ccc(C2(C(F)(F)F)N=C3Sc4cc(C)ccc4N3C(=O)N2)cc1 (stereo unspecified) | -28 | nt | 1 | 7 | 0 | nt
CC(=O)OCCn1c(C)[n+](CCOC(C)=O)c2cc(Cl)c(Cl)cc21 | -37 | -2 | 2 | 1 | -16 | nt
COc1ccc(NC(=O)CN(C)C(=O)/C=C/c2ccc(OCc3ccccc3)cc2)cc1 | nt | 19* | 1 | 5 | 0 | -8
COC(=O)c1cn(CC(=O)N2CCCCCC2)c2ccccc12 | -2 | -7 | 3 | 8 | 5 | nt
CCOc1ccc(S(=O)(=O)N2CCCC(C(=O)N3CCOCC3)C2)cc1Cl (stereo unspecified) | nt | 13 | -1 | 1 | 9 | nt
COc1cc(OC)c(-c2c3cc(O)c(=O)cc-3oc3cc(O)c(O)cc23)cc1OC | -128 | 20* | nt | -88 | 11 | -54
COc1cccc(C2=CC(c3cccs3)n3nnnc3N2)c1 (stereo unspecified) | 13 | 35* | nt | 15 | 15 | 10
O=C1C=C(Nc2ccccc2O)c2ccccc2C1=O | 10 | 43* | 0 | 99* | 83* | -2
Cc1cc(CN(C)C(=O)c2cc(COc3ccc(F)cc3Cl)on2)n[nH]1 | -4 | 32* | 0 | -3 | 6 | -4
CCOC(=O)C1CCN(CC(=O)Nc2cc(S(=O)(=O)N3CCCCC3)ccc2Cl)CC1 | nt | 23* | nt | nt | nt | 3
CC(C)NC(=O)NC(=O)CSc1ccc(S(=O)(=O)N2CCOCC2)cn1 | nt | -1 | nt | nt | nt | nt
SMILES | EBV gp42 inh | eLon inh | MEX-5 binding | GLD-1 TGE inh | Bcl-xL primary | eLon confirm
CCN(CC)S(=O)(=O)c1cc(NC(=O)[C@@H](NC(N)=O)C(C)C)ccc1C | 5 | 17* | 2 | -7 | -2 | -3
CC1(C)CC(=O)C2=C(C1)Nc1ccccc1NC2c1ccc2c(c1)OCO2 (stereo unspecified) | -17 | 36* | 0 | 10 | 5 | 16*
Nc1nc(NCCO)nc(NC2CCCCC2)c1[N+](=O)[O-] | nt | 43* | 3 | -1 | 0 | -6
CCn1c2ccc(F)cc2c2nnc(SCCN3CCCCC3)nc21 | nt | -3 | 0 | nt | nt | nt
Cc1ccc2[nH]c(=O)c(C(c3nnnn3Cc3ccccc3)N3CCc4ccccc43)cc2c1 (stereo unspecified) | -26 | -10 | -2 | 9 | 14 | nt
Cc1ccc(S(=O)(=O)N(C)CCN(C)S(=O)(=O)c2ccc(C)cc2)cc1 | nt | 0 | nt | nt | nt | nt
Cc1cc(CNC(=O)CC2C(=O)NCCN2Cc2ccccc2C(F)(F)F)on1 (stereo unspecified) | 14 | 5 | -3 | 10 | 21 | nt
O=C(NC1CCCc2c1cnn2-c1ccccc1F)c1ccccn1 (stereo unspecified) | nt | -8 | 2 | -4 | 3 | nt
Clc1cc(CSc2ccccc2)nc(-c2ccccc2)n1 | -18 | -4 | 0 | -3 | 3 | nt
CCCNC(=O)C1(C)CCN(C(=O)c2oc3ccccc3c2C)C1 (stereo unspecified) | nt | 7 | nt | nt | nt | nt
CCc1nc2ccccc2n1CC(=O)Nc1cc(C)on1 | -6 | -3 | -1 | -2 | -1 | nt
O=C1OC(Nc2cc(Br)cc3cccnc23)c2ccccc21 (stereo unspecified) | 2 | 42* | nt | 11 | 64* | -4
O=c1oc2ccccc2c(O)c1Sc1c(O)c2ccccc2oc1=O | nt | 28* | nt | nt | nt | 35*
O=C(CN(Cc1ccco1)S(=O)(=O)c1cccs1)Nc1ccccc1C(F)(F)F | -18 | 17* | 1 | -1 | 8 | -1
COc1ccccc1CNC(=O)COC(=O)Cn1cnc2c1c(=O)n(C)c(=O)n2C | nt | 72* | nt | nt | nt | -2
Brc1ccc(-c2cnnc(N3CCCC3)n2)cc1 | -1 | 22* | -3 | -2 | 11 | -8
CCN1CCN(Cc2c(O)ccc3c2O/C(=C\C=C\c2ccccc2)C3=O)CC1 | -82 | -188 | ? | 2 | 25 | nt
CC1CCCN(CCCNC(=O)C2CCCN(c3ncnc4c3nc3n4CCCCC3)C2)C1 (stereo unspecified) | nt | -3 | -2 | -2 | 5 | nt
COc1ccc(NC(=O)CN(C)S(=O)(=O)c2cnc[nH]2)cc1Cl | nt | -4 | 1 | -1 | -3 | nt
Cc1cc(C)c(S(=O)(=O)N2CCN(CCN3C(=O)c4cccc5cccc(c45)C3=O)CC2)cc1[N+](=O)[O-] | -14 | nt | nt | nt | nt | nt

Source: PubChem
